From PubChem BioAssay AID1619 (SRMLSC, 2009)
About 830 (0.38%) of roughly 220,000 compounds were called active.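 Rule for the calls: active = compound inhibiting the enzyme by more than half at any dose during confirmatory dose-response retesting; inconclusive = strong single-dose inhibitors picked by rank but not retested; inactive = the rest.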 The list is a sample of the results. Potency and affinity values are given separately.

Biological target: Leucine aminopeptidase (Plasmodium falciparum (isolate 3D7)) (UniProt Q8IL11)
Sequence (Q8IL11 whole entry, looked up): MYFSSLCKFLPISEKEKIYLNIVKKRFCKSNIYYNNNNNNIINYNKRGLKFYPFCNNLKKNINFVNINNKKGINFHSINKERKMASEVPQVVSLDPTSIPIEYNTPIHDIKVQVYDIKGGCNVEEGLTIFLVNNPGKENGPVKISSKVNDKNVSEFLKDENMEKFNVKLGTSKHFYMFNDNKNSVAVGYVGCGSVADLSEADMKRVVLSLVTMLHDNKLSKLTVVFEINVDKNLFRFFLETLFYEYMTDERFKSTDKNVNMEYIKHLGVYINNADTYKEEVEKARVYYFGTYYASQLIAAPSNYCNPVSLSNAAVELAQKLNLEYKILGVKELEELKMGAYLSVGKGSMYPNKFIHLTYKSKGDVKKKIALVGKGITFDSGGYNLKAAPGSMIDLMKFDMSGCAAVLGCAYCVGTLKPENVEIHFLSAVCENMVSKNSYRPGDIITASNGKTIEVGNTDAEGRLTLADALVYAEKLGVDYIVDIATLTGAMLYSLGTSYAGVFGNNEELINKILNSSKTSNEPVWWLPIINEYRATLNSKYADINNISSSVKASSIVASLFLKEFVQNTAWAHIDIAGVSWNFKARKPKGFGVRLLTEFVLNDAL
Experiment: P. falciparum M17LAP inhibitors, primary screen, biochemical, fluorogenic H-Leu-NHMec substrate, 1536-well (AID 1619);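 note: plate controls were full reaction with DMSO carrier for no effect and no enzyme background for full effect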
Settings: recombinant M17LAP, H-Leu-NHMec fluorogenic kinetic assay; at 30 µM; active compounds read high

inhibition, inactive:
COc1ccc(S(=O)(=O)Nc2ccc3c(c2)OCO3)cc1 -4.98%
COc1ccccc1NC(=S)NCCSc1ccc(Cl)cc1 -3.97%
O=C(Nc1nccs1)c1ccc(S(=O)(=O)N2CCOCC2)cc1 7.17%
CCCC1=C(C(=O)OCC)C(c2ccncc2)n2ncnc2N1 (stereo not drawn) 5.84%
CC1=CC(C#N)(C#N)C(C#N)(C#N)C(c2ccccc2)N1 (stereo not drawn) -40.9%
O=C(O)C1CC=CCC1C(=O)Nc1cccc([N+](=O)[O-])c1 (stereo not drawn) 14.2%
O=C(O)C1CCCCC1C(=O)NCCc1cccc(Cl)c1 (stereo not drawn) 75%
O=C(O)C1CC=CCC1C(=O)Nc1cccc(C(=O)N2CCCCC2)c1 (stereo not drawn) 40.8%
O=C(Nc1nccs1)c1ccc(NC(=O)c2ccco2)cc1 9.18%
O=C(O)C1C2C=CC(C2)C1C(=O)Nc1cccc(F)c1 (stereo not drawn) 23.1%
O=C(O)C1CC=CCC1C(=O)NCCc1ccccc1 (stereo not drawn) 42%
O=C(O)C1CCCCC1C(=O)Nc1nccs1 (stereo not drawn) 15.9%
O=C(Nc1cccc([N+](=O)[O-])c1)C1C2CC/C=C\CCC21 (stereo not drawn) 0.68%
O=C(Nc1nc(-c2ccccc2)cs1)C1c2ccccc2Oc2ccccc21 1.51%
Cc1ccc(Cn2c(=O)cc(C(=O)O)c3ccccc32)cc1 -52.6%
CC(C)CC(=O)N1CCN(S(C)(=O)=O)CC1 9.33%
CCCc1cc(C(=O)N2CCN(S(=O)(=O)c3ccc(OC)c(OC)c3)CC2)cs1 -3.16%
COc1ccc(Cl)cc1C(=O)N(Cc1nc(-c2cccc(C)c2)no1)C(C)C -1.6%
CC(C)(C)c1ccc(C(=O)Nc2ccc(O)c3c(=O)cc(-c4cccc(Cl)c4)oc23)cc1 0.21%
Cc1nnc(-c2cnn(C)c2N)n1CCCN(C)C -1.24%
Cc1ccccc1N1CCN(C(=O)CN2C(=O)c3ccccc3C2=O)CC1 -9.93%
O=C(Nc1ccc2nsnc2c1)c1cccs1 6.9%
Cc1ccc(S(=O)(=O)Oc2ccccc2/C=N/Nc2ccc(C(=O)O)cc2)cc1 28%
CC(=O)CC(C)(C)Nc1nc2ccc([N+](=O)[O-])cc2o1 13.3%
COC(=O)c1ccc(C)c(NS(=O)(=O)c2ccc(C)c([N+](=O)[O-])c2)c1 1.7%
O=C1C2CCCN2C(c2ccc(F)cc2)N1c1nccs1 (stereo not drawn) 0.99%
Cc1cc(C)cc(Oc2ccc(NC(=O)C3CC=CCC3C(=O)O)cc2)c1 (stereo not drawn) 5.05%
Cc1cccc(Oc2ccc(NC(=O)C3CC=CCC3C(=O)O)cc2)c1 (stereo not drawn) 2.18%
Cc1cccc(-n2c(CNC(=O)c3ccc(S(=O)(=O)N(C)C)cc3)nnc2SCC(=O)Nc2ccc(F)cc2)c1 -5.07%
COc1cccc(CNc2nc3nc(C)cc(=O)n3[nH]2)c1 -3.52%
CC(C)(C)c1ccc(OC(=O)CN2C(=O)C3C4CCC(C4)C3C2=O)cc1 (stereo not drawn) -0.46%
Cc1ccc(SCC(=O)Nc2ccccc2C(=O)O)cc1 -12.3%
CC(=O)Nc1cccc(C(=O)Nc2ccccc2C(=O)O)c1 4.74%
O=C(O)c1cc2ncc(-c3[nH]ncc3[N+](=O)[O-])cn2n1 15.3%
Cc1c(C(=O)O)cnc2c([N+](=O)[O-])cnn12 12.2%
CCOC(=O)c1cnc2c([N+](=O)[O-])cnn2c1C 12.8%
Cc1cnc2c(C(=O)O)cnn2c1 13.5%
Cc1ccc(NC(=O)/C(Cl)=C/c2ccccc2)cc1C 0.91%
Cc1ccc(S(=O)(=O)N2CCN(c3ccc([N+](=O)[O-])c(NCCN4CCOCC4)c3)CC2)cc1 3.35%
CC(=O)Nc1nc(C)c(Oc2ccc(Cl)cc2Cl)c(=O)[nH]1 7.16%
O=C(O)C1C2CCC(O2)C1C(=O)NCc1ccc(Cl)cc1 (stereo not drawn) 2.78%
CC(C)OC(=O)c1cc(NC(=O)C2C3CCC(O3)C2C(=O)O)cc(C(=O)OC(C)C)c1 (stereo not drawn) 2.91%
Cc1sc(NC(=O)c2cc3ccccc3oc2=O)c(C(=O)OC(C)C)c1-c1ccccc1 5.06%
Cc1sc(NC(=O)C2C3CCC(O3)C2C(=O)O)nc1-c1ccc(CC(C)C)cc1 (stereo not drawn) 6.67%
O=C(c1cccc(C(F)(F)F)c1)N1CCc2c([nH]c3ccccc23)C1C(F)(F)F (stereo not drawn) -3.58%
Cc1cc(C)n(C2CC(=O)N(c3cccc(Cl)c3)C2=O)n1 (stereo not drawn) 10.2%
CCOc1cc(/C=N/n2cnnc2)ccc1OS(=O)(=O)c1ccc(C)cc1 -1.56%
O=C(NCCCN1CCCC1=O)c1cc(NS(=O)(=O)c2ccc(F)cc2)cc(NS(=O)(=O)c2ccc(F)cc2)c1 22.7%
Cc1cccc(NC(=O)CSc2ncnc3nc[nH]c23)c1 56.5%
O=C(CSc1ncnc2nc[nH]c12)Nc1ccc(Br)cc1Cl 9.25%
O=C(CSc1ncnc2nc[nH]c12)Nc1ccccc1C(F)(F)F 12%
Cc1cccc(NC(=O)CSc2ncnc3nc[nH]c23)c1C 43.9%
O=C(O)COc1cccc(NC(=O)C2CCCO2)c1 (stereo not drawn) 5.81%
C=CCn1c(O)c(N=Nc2nc3ccccc3c(=O)n2-c2ccccc2)c2ccccc21 -2.79%
O=C(CCCO)N/N=C/c1ccccc1[N+](=O)[O-] 8.09%
O=C(CSc1nc(O)c(-c2ccccc2)c(=O)[nH]1)N1CCOCC1 12.3%
CCOc1ccc(N2C(=O)C3Sc4[nH]c(=O)sc4C(c4ccc(OC)c(OC)c4)C3C2=O)cc1 (stereo not drawn) -5.76%
O=C(O)C1CC=CCC1C(=O)Nc1ccccc1C(=O)N1CCN(c2ccc(F)cc2)CC1 (stereo not drawn) 23.1%
Cc1cc(NC(=O)C2CC=CCC2C(=O)O)no1 (stereo not drawn) 41.7%
Cc1ccccc1NC(=O)C1CC(Cl)=CCC1C(=O)O (stereo not drawn) 43.5%
Cc1ccc(N2CCN(C(=O)c3ccccc3NC(=O)C3CC=CCC3C(=O)O)CC2)cc1 (stereo not drawn) 49.9%
O=C(O)C1CC=C(Cl)CC1C(=O)NCc1ccccc1 (stereo not drawn) 36.4%
Cc1ccc(C)c(NC(=O)C2CC3c4ccccc4C2c2ccccc23)c1 (stereo not drawn) -1.72%
